Screening results: PubChem BioAssay, National Center for Advancing Translational Sciences (NCATS)
Rows were chosen to be rich in hits. Some 19% of all compounds tested hit in one or more screens of this group.
HepG2 tox – kills HepG2 cells in TGF-b inhibitor counter-screen; 0.76% of 410,000 active; Potency, µM (doses to about 46.1 µM), without a hit: at the highest dose activity change, negative = cytotoxicity, usual class: cytotoxic; AID 588856; HepG2 CAGA-GFP viability, ATP luminescence, 18 h; also: potency is read from the fitted curve at half-maximal effect
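HepG2 CAGA-GFP cells (1000/well, DMEM with 1% FBS) received compound, then TGF-beta at 500 pg/mL final, and were incubated 18 hours at 37 degrees C. Viability was read by CellTiter-Glo luminescence. Media-only wells were set as complete cell-killing and DMSO as no toxicity.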
TDP1 cell noCPT – qHTS for Inhibitors of human tyrosyl-DNA phosphodiesterase 1 (TDP1): qHTS in cells in absence of CPT; DT40 Tdp1-/- hTDP1 cells, no CPT, ATP luminescence, 48 h; Potency, µM (series often up to 46.2 µM), inactives show at the top dose activity change, negative = growth inhibition, most hits filed as inhibitors; 15% of 420,000 active; AID 686978, 2013; also: potency is read from the fitted curve at half-maximal effect; % is scaled to controls: 0 for no effect and ±100 for the full control effect; nearly all actives have a fitted effect of over 55% in size
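Stably hTDP1-transfected Tdp1-null chicken DT40 cells were treated with library compounds minus camptothecin and grown for at least 48 hr at 37 °C, after which cellular ATP was quantified by luminescence.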
IL1B secr inh – inhibitors of inflammasome signaling (IL-1 beta secretion); THP-1 LPS/ATP IL-1B secretion, AlphaLISA, 16 h; active compounds read low; activity change, % at 57.5 µM; 4.7% of 360,000 active; AID 743279; in the data active = activity change below about -50%; inconclusive = mostly about -30% to -49%; also: % is scaled to controls: 0 for no effect and ±100 for the full control effect
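THP-1 cells pretreated 1 hr with compounds (up to 57.5 uM final), then stimulated with LPS (250 ng/mL final) plus ATP (1.25 mM final); secreted IL-1B measured by AlphaLISA after 16 hr, decreased signal indicating inhibition.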
TGFb inhibitor – inhibitors of TGF-b signaling. AID 588855. HepG2 CAGA-GFP TGF-b/SMAD3 reporter, GFP fluorescence, 18 h; TGF-beta stimulated, 500 pg/mL final. Potency, µM (highest dose often 46.1 µM), for the others: at the highest dose activity, negative = inhibition, usual class: inhibitors. 1.2% of 410,000 active; also: potency is read from the fitted curve at half-maximal effect; % is scaled to controls: 0 for no effect and ±100 for the full control effect; nearly all actives have a fitted effect of over 65% in size
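Read-out: total well GFP (ex488/em500-530) summed from mean per-cell fluorescence. Cells: HEPG2 CAGA-GFP, 1% FBS DMEM, 18 h at 37 degrees C with 500 pg/mL final TGF-beta. Unstimulated wells served as the full-inhibition control; stimulated DMSO wells = 0%.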
TDP1 cell CPT – DT40-hTDP1 cell growth loss with CPT; chicken DT40 Tdp1-/-;hTDP1 cells + 20 nM CPT, ATP luminescence, 48 h; AID 686979; Potency, µM (doses to about 46.2 µM), for the others: top-dose activity change, negative = growth inhibition, most hits filed as inhibitors; 12% of 420,000 active; also: potency is read from the fitted curve at half-maximal effect; % is scaled to controls: 0 for no effect and ±100 for the full control effect; nearly all actives have a fitted effect of over 55% in size
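Cell growth measured by CellTiter-Glo luminescence after a minimum 48 h, 37 C compound exposure with 20 nM CPT in Tdp1-knockout DT40 cells stably expressing hTDP1, seeded 400/well; qHTS titration format.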
TDP1 inh – inhibitors of human tyrosyl-DNA phosphodiesterase TDP1; Q9NUW8; recombinant TDP1, AlphaScreen DNA substrate cleavage; Potency, µM (series often up to 130 µM), without a hit: at the top dose activity change, negative = inhibition, usual class: inhibitors; 0.28% of 350,000 active; AID 485290; also: potency is read from the fitted curve at half-maximal effect; % is scaled to controls: 0 for no effect and ±100 for the full control effect; nearly all actives have a fitted effect of over 40% in size
Target sequence (Q9NUW8 whole entry, looked up): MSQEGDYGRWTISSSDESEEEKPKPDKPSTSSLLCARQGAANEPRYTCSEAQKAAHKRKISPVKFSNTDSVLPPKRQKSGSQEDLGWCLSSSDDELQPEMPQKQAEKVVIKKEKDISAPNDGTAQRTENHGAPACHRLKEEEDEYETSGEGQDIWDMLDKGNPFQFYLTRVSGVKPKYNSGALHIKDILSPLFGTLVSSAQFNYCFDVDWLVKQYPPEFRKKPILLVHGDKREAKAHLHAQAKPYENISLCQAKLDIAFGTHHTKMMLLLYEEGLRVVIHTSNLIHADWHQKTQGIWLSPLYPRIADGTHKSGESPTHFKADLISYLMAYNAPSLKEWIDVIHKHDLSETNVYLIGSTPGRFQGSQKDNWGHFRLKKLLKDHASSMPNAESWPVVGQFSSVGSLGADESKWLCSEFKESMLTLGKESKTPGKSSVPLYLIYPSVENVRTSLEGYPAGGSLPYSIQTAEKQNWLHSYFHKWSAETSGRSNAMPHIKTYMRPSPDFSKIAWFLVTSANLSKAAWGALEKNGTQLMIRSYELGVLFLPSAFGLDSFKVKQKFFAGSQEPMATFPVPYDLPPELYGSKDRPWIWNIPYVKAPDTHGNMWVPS
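Compounds were preincubated with Tdp1 (1 nM final) for 15 min at room temperature before substrate (15 nM final) started a 5 min reaction; beads (10 ug/ml final) were then added for 10 min before AlphaScreen detection.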
The depositor's hits bear a star; ? = inconclusive; nt = no result shown; ! = repeats disagree; [ ] = remark or other dose. Unless noted, calls follow the shape of the dose curve; as a rule, active = well fitted curve in the direction sought with a large enough effect; inconclusive = small, poorly fitted or top-dose-only effect, or another doubt; inactive = no such curve, though single readings can be large; an effect the other way counts as inactive or inconclusive.

SMILES | HepG2 tox | TDP1 cell noCPT | IL1B secr inh | TGFb inhibitor | TDP1 cell CPT | TDP1 inh
COCCn1c(-c2ccc(OC(F)(F)C(F)C(F)(F)F)cc2)nc2c1c(=O)[nH]c(=O)n2CC(C)C (configuration not stated) | -10.7% | ? | -2.9 | ? | 20.6µM* | 2.0%
CCc1ccc(C(=O)c2cn(CC(=O)Nc3cc(OC)cc(OC)c3)c3ccc(CC)cc3c2=O)cc1 | 0.6% | ? | nt | -1.1% | -16.5% | -3.8%
Cc1ccc(OCCCCN2CCCC(C)C2)c([N+](=O)[O-])c1 (configuration not stated) | -3.3% | 23.1µM* | -4.7 | 0.5% | 18.4µM* | 0.0%
COc1cccc(C2=NN(C(=O)c3cccs3)C(O)(C(F)(F)F)C2)c1 (configuration not stated) | 7.4% | 18.4µM* | -71.8* | ? | ? | 2.6%
COc1cc(Nc2cccc[n+]2C)cc(OC)c1OC | -4.3% | 5.5% | 8.4 | 24.9% | 16.3% | nt
COc1ccc(C2Nc3ccccc3-c3nnc(SC)nc3O2)cc1C (configuration not stated) | -13.0% | -14.5% | nt | -1.0% | 2.4% | nt
Nc1ccc(-c2cnc(N)c(C(=O)c3cccnc3)n2)cn1 | -19.2% | 3.66µM* | -91.2* | 7.94µM* | 1.84µM* | nt
Cc1ccc(-c2csc(NC(=O)c3c(C)noc3C)n2)cc1C | -37.9% | 13µM* | -16.7 | -23.6% | 18.4µM* | 0.2%
COc1ccc(N(C(=O)/C=C/c2ccc(OC)c(OC)c2)C2=CC3CCC(C2)N3C)cc1 (configuration not stated) | 4.3% | 2.8% | -26.2 | 2.1% | -0.1% | 3.8%
COc1ccc(CNC(=O)c2cc(C3CC3)nc3c2cnn3C(C)C)cc1OC | -1.5% | -20.1% | -10.7 | -0.7% | ? | -1.5%
CCn1c(CN2CCCCC2)nc2cc(NC(=O)c3cccc([N+](=O)[O-])c3)ccc21 | -28.4% | 23.1µM* | nt | -14.3% | 18.4µM* | 5.7%
COc1ccc(OC)c(NC(=O)c2cc3c(=O)oc4ccccc4c3s2)c1 | 3.9% | -6.0% | nt | -11.5% | -2.8% | 2.9%
Cc1ccc(C)c(N2CCN(C(c3ccc(F)cc3)c3nnc(-c4ccccc4)o3)CC2)c1 (configuration not stated) | -8.4% | 14.6µM* | nt | -0.4% | ? | 0.0%
CC(C)CCC(CCNCc1ccccn1)c1ccc(Cl)cc1 (configuration not stated) | 20µM* | 14.6µM* | -97.9* | 0.0% | -89.3% | nt
CCCOc1ccc(CNC(=O)Cn2cc3c(n2)-c2c(oc(C(=O)N4CCOCC4)c2C)CC3)cc1 | -26.5% | 23.1µM* | nt | ? | ? | 5.1%
CCCOc1ccc(N2CC(C(=O)Nc3cccc(Cl)c3Cl)CC2=O)cc1 (configuration not stated) | -23.6% | -17.2% | nt | -27.6% | ? | 1.3%[12.3 µM]
Cc1cc(C)cc(NC(=O)c2ccc(NC(=O)c3ccco3)cc2)c1 | 0.8% | ? | nt | -5.6% | 20.6µM* | 5.7%
N#CC(CCc1ccc([N+](=O)[O-])cc1)(CCc1ccc([N+](=O)[O-])cc1)C(N)=O | -12.4% | 13µM* | -0.2 | -8.7% | 23.1µM* | nt
COC(=O)c1cccc(Nc2cc(C)nc(-c3ccccc3O)n2)c1 | -5.9% | 16.4µM* | -3.0 | 1.9% | ? | 2.6%
Cc1ccc(Cl)cc1-n1ncc2c(NCCCc3ccccc3)ncnc21 | -39.5% | ? | nt | ? | 7.31µM* | -2.6%
CCS(=O)(=O)NC(C)C(c1cccs1)N1CCN(c2ccc(F)cc2)CC1 (configuration not stated) | -30.2% | 20.6µM* | 16.4 | 1.0% | ? | 1.1%
COc1ccc(-c2nc3cnc(N(C)C)nc3n(Cc3ccc(F)cc3)c2=O)cc1 | nt | -0.6% | nt | nt | -8.0% | nt
O=C(NCCc1ccc(Cl)cc1)c1cc(-c2ccccc2)n[nH]1 | -35.2% | -12.5% | nt | -0.4% | ? | -2.8%
COC(=O)C1=C(C)N(c2ccc(Cl)cc2)/C(=C/c2cccs2)C1=O | -18.8% | 13µM* | 0.0 | -9.2% | ? | 0.0%
CCOC(=O)c1cnc2ccc(Cl)cc2c1Nc1ccc(N2CCOCC2)cc1 | -2.5% | 14.6µM* | nt | 6.0% | 14.6µM* | nt
SMILES | HepG2 tox | TDP1 cell noCPT | IL1B secr inh | TGFb inhibitor | TDP1 cell CPT | TDP1 inh
CCCn1c2ccccc2c2cnn(CC(=O)NCCc3ccc(S(N)(=O)=O)cc3)c(=O)c21 | -1.1% | ? | nt | -6.5% | ? | 8.7%
COc1ccc(NC(=O)c2cc(C3CCCCN3C(=O)C3CC3)on2)c(C)c1 (configuration not stated) | -3.2% | -23.6% | -12.5 | 9.8% | ? | nt
CCOC(=O)Cn1c(=N)n(CCOc2ccc(OC)cc2)c2ccccc21 | -5.6% | -10.3% | ? | 0.4% | -13.8% | -2.0%
COc1ccc(C(=O)CSc2n[nH]c(-c3ccncc3)n2)cc1[N+](=O)[O-] | -13.5% | -16.4% | 17.5 | -11.5% | -4.0% | 1.1%
COC(=O)C[C@@H]1C[C@H]2c3cc(NC(=O)C4CCC4)ccc3O[C@H]2[C@@H](CO)O1 | -12.0% | -5.2% | 9.6 | -2.1% | -2.3% | nt
O=C1CN(C(=O)NCC(=O)N2CCCC2)c2ccccc2N1 | -4.7% | -25.7% | -0.6 | 29.1% | 7.7% | 1.9%
Cc1ncc2c(c1CNC(=O)c1cncs1)CCN(C(=O)c1ccc(C(F)(F)F)cc1)C2 | nt | -14.4% | nt | nt | -15.1%[9.04 µM] | nt
O=C(OCCOc1ccccc1)c1cc(S(=O)(=O)N2CCOCC2)c(Cl)cc1Cl | -5.9% | ? | -8.8 | 0.3% | -22.7% | nt
Cc1ccc2c(c1)-c1nc(-c3ccc4c(c3)NC(=O)CO4)cc(-c3ccc(F)cc3)c1CO2 | -15.6% | 4.61µM* | nt | -5.4% | 5.8µM* | -5.8%
Cc1ccc(/C=C/c2onc(C)c2S(=O)(=O)N2CCC(C(=O)N3CCN(C)CC3)CC2)cc1 | -7.2% | 23.1µM* | nt | -11.2% | ? | 2.9%
